The record followed here is PubChem BioAssay.

Molecules are shown by their SMILES. Inconclusive results are not listed. Calls of active or inactive are those of the source.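 How the source made its calls, unless noted: active means viability at or below 30% in both replicate assays; inconclusive means viability at or below 30% in just one of the two assays; inactive means the rest.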

Test [1] in a line: Her2 expression decrease, cell viability multiplex – SKBR3 breast tumor cells, AlphaScreen, ATP viability, primary screen (AID 461;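 active means Her2 level under about 52% in both replicate screens, with viability over 70% of control, limit read from the data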;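 on Her2 level: lower value means less Her2 protein in the cells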;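 on viability: percent of carrier control wells set as 100% viability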). Particulars: SKBR3 Her2 protein level, 18-24 h, measured here: SKBR3 viability, ATP luminescence, at 10 µM. For orientation: In Alpha technology, singlet oxygen from a donor bead excites a nearby acceptor bead.
The target in test [2] is Receptor tyrosine-protein kinase erbB-2 (Homo sapiens) (UniProt P04626). The test is described as above. Particulars: 18-24 h, at 10 µM, stronger effect = lower value.
Chain of Receptor tyrosine-protein kinase erbB-2 (Homo sapiens) (P04626 whole entry, looked up): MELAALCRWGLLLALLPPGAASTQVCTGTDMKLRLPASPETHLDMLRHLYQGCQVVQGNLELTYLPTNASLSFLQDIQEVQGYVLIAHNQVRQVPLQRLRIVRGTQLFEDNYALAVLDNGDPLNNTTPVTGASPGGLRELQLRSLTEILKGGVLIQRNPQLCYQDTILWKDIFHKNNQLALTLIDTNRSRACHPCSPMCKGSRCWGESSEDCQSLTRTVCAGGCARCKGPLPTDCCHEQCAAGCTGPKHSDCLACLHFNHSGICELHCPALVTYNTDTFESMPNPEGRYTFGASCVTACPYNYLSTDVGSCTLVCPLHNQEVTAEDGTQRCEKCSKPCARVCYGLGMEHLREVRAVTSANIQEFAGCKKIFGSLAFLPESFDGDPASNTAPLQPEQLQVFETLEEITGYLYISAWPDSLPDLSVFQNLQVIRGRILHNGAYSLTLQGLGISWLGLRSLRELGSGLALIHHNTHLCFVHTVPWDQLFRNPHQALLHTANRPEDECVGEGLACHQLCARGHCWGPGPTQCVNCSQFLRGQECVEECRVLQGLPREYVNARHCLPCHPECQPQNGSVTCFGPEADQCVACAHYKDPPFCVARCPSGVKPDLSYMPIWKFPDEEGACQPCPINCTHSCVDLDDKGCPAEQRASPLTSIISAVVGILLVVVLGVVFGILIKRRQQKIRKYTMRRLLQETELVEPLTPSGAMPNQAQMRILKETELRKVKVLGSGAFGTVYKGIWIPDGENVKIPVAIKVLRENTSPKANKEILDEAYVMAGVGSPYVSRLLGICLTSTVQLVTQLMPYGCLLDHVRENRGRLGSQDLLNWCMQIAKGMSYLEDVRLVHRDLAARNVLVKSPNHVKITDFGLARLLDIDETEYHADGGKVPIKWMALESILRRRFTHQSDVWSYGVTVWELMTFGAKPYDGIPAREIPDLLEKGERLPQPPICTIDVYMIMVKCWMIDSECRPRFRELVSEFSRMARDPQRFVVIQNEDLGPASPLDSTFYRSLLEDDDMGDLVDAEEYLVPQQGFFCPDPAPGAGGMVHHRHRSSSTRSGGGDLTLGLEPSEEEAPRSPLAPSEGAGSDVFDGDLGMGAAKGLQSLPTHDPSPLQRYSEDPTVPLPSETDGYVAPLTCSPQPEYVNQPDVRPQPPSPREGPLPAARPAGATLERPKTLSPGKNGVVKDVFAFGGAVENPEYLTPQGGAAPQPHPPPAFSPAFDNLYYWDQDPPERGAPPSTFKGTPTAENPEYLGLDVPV
Test [3] is described as follows: reduced viability of SK-BR-3 breast cancer cells – cell-based, 24 h, human, pilot screen (AID 572;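 active means viability at or below 10% of carrier control in both of two separate runs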;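 further: compound exposure lasted between 18 and 24 h rather than exactly 24 h; 100% = carrier-treated control wells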). To be noted: SK-BR-3 viability, CellTiter-Glo luminescence, at 10 µM, stronger effect = lower value.
The nature of test [4]: HUVEC growth inhibition – cell-based, human, primary screen (AID 575).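 Further: 100% = median of untreated cell wells with 0.1% DMSO on each plate.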 To be noted: HUVEC proliferation, CellTiter-Glo luminescence, 72 h; at 10 µM; stronger effect = lower value.
Test [5] can be described thus: H69AR cell proliferation blockers – human, duplicate replicates, primary screen (AID 580;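 active means viability at or under a set limit in both replicates, limit being median viability minus 3 SD, cut at about 48% in these data, passing the limit was not always enough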;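 further: 100% = mean luminescence of untreated wells and 0% = no signal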). To be noted: H69AR lung tumor cells viability, ATP luminescence, 72 h; at 10 µM; stronger effect = lower value.
Test [6] is described as follows: MRP1 drug-resistance reversers in H69AR cells – cell-based, doxorubicin co-treatment, pilot screen (AID 601;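 active means viability loss from added drug above about 55%, and viability with drug at most 40%, in both replicates, limit read from the data, passing the limit was not always enough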). To be noted: CellTiter-Glo, 72 h, at 10 µM; for differential viability (reversal): stronger effect = higher value. Background: ATP-based viability assays read luminescence as a measure of living cells.
Test [7] can be described thus: yeast transport mutant growth inhibition pilot in 384-well plates, post-Golgi transport modulator project (AID 636; in the data active means inhibition above about 31%). Particulars: absorbance 615 nm, about 18 h, stronger effect = higher value.
A short description of test [8]: growth suppression of yeast trafficking mutant, preliminary HTS, modulators of trafficking downstream of Golgi apparatus project, 1536-format plate, OD 615 nm (AID 637; in the data active means inhibition above about 30%). To be noted: yeast transport mutant growth, absorbance 615 nm, 18 h; stronger effect = higher value.
Test [9] can be described thus: S. cerevisiae growth inhibition in permissive medium (OD615), pilot counter-assay for S. cerevisiae lifespan shortening project, permissive growth control (AID 705;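 active means growth inhibition above 25% in both replicates, a cutoff set 3 SD above the mean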). To be noted: OD615, 24 h, at 10 µM, stronger effect = higher value.
The nature of test [10]: S. cerevisiae growth inhibition in restrictive medium, OD615, pilot screen, restrictive growth control, yeast lifespan reduction project (AID 706;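 active means growth inhibition above a set limit, 3 SD over mean compound inhibition, in both replicates, cut at about 43% in these data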;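 further: modified DeaD lifespan yeast strain shifted to restrictive glucose medium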). To be noted: OD615, 48 h, at 10 µM, stronger effect = higher value.
Test [11] can be described thus: doxorubicin toxicity protection in MRP-1 cells – H69AR cells, CellTiter-Glo, duplicate, MRP-1 activator project, pilot screen (AID 807;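 active means viability increase at or above a cutoff of the median across tested compounds plus 3 SD, cut at about 8.5% in these data, passing the limit was not always enough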;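 further: compound pretreatment 18-22 h then 72 h combined with doxorubicin; 0% = doxorubicin alone and 100% = vehicle without doxorubicin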). To be noted: H69AR viability with doxorubicin, CellTiter-Glo luminescence; at 10 µM; stronger effect = higher value.
Test [12] in a line: viability of HCT116 without oncogenic beta-catenin – human colon tumor cells, pilot screen (AID 823;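 active means cell viability at or below a set limit in both duplicate runs, the limit being the all-compound median minus 4 SD, cut at about 23% in these data, passing the limit was not always enough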;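 further: 0% = wells killed by 20 µM Hyamine and 100% = untreated DMSO cell wells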). Particulars: HCT116 beta-catenin knockout viability, CellTiter-Glo, 60 h; at 10 µM; stronger effect = lower value.
A short description of test [13]: viability of PTEN-null HCT116 cells – cell-based, HCT116 clonal line, CellTiter-Glo, pilot screen (AID 824;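 active means viability at or below 27.92% in each of two runs, the all-compound median minus 4 SD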;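 further: 0% = 20 µM Hyamine control and 100% = vehicle cell control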). Particulars: HCT116 PTEN-deleted viability, 60 h, at 10 µM, stronger effect = lower value.
Test [14] in a line: RAM pathway blockade in budding yeast – dse1pr::URA3 reporter, 5-FOA selection, pilot screen (AID 869;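 active means inhibition over a set limit, the all-compound mean plus 3 SD, in both replicate runs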;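 further: 0% = DMSO wells with no growth and 100% = 10 µM 1-NA-PP1 with full growth; RAM network block rescues cells from 5-FOA so hits raise OD615 growth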). To be noted: S. cerevisiae dse1pr::URA3 5-FOA growth, OD615, 2 d; at 10 µM; stronger effect = higher value; strain carries analog-sensitive mutant Cbk1 kinase.
Test [15] in a line: RAM signaling pathway blockade in yeast – S. cerevisiae, Pdr1DBD-CYC8 efflux-inhibited sensitized strain, primary screen (AID 1298;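 active means RAM network inhibition above 8.4% in each of two replicates, 3 SD over the compound average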;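 further: 0% = DMSO untreated cells without growth and 100% = 10 µM 1-NA-PP1 full growth; higher means more yeast growth rescued from 5-FOA killing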). Particulars: S. cerevisiae cbk1-as DSE1-URA3 strain, 5-FOA growth OD615, 2 d; at 50 µM; stronger effect = higher value.
[16] abbreviates: H69AR cells + 2 uM doxorubicin, measured here: viability with 2 uM doxorubicin, stronger effect = lower value.
Where [17] appears, read: H69AR cells, compound alone cytotoxicity.

As to `CC(=O)NC(CCS(C)(=O)=O)C(=O)Nc1cccc2ccccc12` (stereo not drawn), the viability – broadly, a read-out of living cells in per cent, often relative to untreated cells – in test [1] was 108%; in test [3] it was 108% (inactive); in test [4], 94% (inactive); in test [5] it was 87.5% (inactive); in [6] (setting [16]), 97.7%; in test [6] (setting [17]), 87.5%. Moreover, the viability was 103% (inactive) in test [12] and 88.3% (inactive) in test [13]. In [2], the Her2 level is 102% (inactive). Besides, in test [6] (H69AR cells + 2 uM doxorubicin), the differential viability (reversal) is -10.2% (inactive). The figures for the inhibition in test [7], in [8] and in test [14] were -1.87% (inactive), -5.5% (inactive) and 1.77% (inactive), respectively. Further, the growth inhibition was -12.6% (inactive) in test [9] and -14.3% (inactive) in test [10]. The viability increase in test [11] is -2.44% (inactive). The RAM network inhibition in [15] was 8.64% (inactive).

Take `CCOC(=O)C1CCCN(C(=O)c2ccc(CS(=O)(=O)c3ccc(Br)cc3)o2)C1` (stereo not drawn): the viability in [1] was 85.5%; in [3], 85.5% (inactive); in test [4], 79.5% (inactive); in test [5], 95.6% (inactive); in [6] (setting [16]), 97.3%; in test [6] (setting [17]), 95.6%. In addition, the viability was 100% (inactive) in test [12] and 98.6% (inactive) in test [13]. For the same compound, the Her2 level in [2] was 102% (inactive). Moreover, the differential viability (reversal) in test [6] (H69AR cells + 2 uM doxorubicin) was -1.7% (inactive). In addition, the inhibition (as a rule, the change of the read-out against control, counted positive when it falls) is -2.93% (inactive) in [7], -3.83% (inactive) in [8] and 1.39% (inactive) in [14]. Moreover, the growth inhibition in [9] is -9.14% (inactive); in [10] it was -18.5% (inactive). In addition, the viability increase in [11] was -1.86% (inactive). Moreover, the RAM network inhibition in [15] was 3.92% (inactive).

For `Cc1c(C)n(C)c2ccc(C(=O)NCc3cccs3)cc12`, the viability is 93.5% in test [1]; 93.5% (inactive) in test [3]; 95.7% (inactive) in [4]; 90.7% (inactive) in test [5]; 74.6% in [6] (setting [16]); 90.7% in test [6] (setting [17]). Moreover, the viability is 97.5% (inactive) in test [12] and 96.8% (inactive) in test [13]. For the same compound, the Her2 level in [2] was 87.5% (inactive). In addition, in test [6] (H69AR cells + 2 uM doxorubicin), the differential viability (reversal) was 16.1% (inactive). The inhibition was -2.8% (inactive) in test [7], -4.59% (inactive) in test [8] and 1.61% (inactive) in test [14]. Moreover, the growth inhibition in [9] was -23.4% (inactive); in test [10], 1.59% (inactive). Moreover, the viability increase in test [11] is 3.39% (inactive). In [15], the RAM network inhibition is 0% (inactive).

With `O=C(Nc1ccc2snnc2c1)N1CCN(c2ccccc2)CC1`, the viability in test [1] is 81.5%; in test [3], 81.5% (inactive); in [4], 75.4% (inactive); in test [5], 85.3% (inactive); in test [6] (setting [16]), 92.9%; in test [6] (setting [17]), 85.3%. Also, the viability was 85.2% (inactive) in [12] and 79.4% (inactive) in test [13]. In addition, in test [2], the Her2 level is 86% (inactive). The differential viability (reversal) in test [6] (H69AR cells + 2 uM doxorubicin) is -7.63% (inactive). For the same compound, the results for the inhibition in test [7], in test [8] and in [14] were -0.38% (inactive), -2.33% (inactive) and 1.3% (inactive), respectively. For the same compound, the growth inhibition in [9] is -13.7% (inactive); in test [10], -17.1% (inactive). Also, the viability increase in [11] was -2.11% (inactive). Further, the RAM network inhibition in [15] was 5.24% (inactive).

As to `O=C(Cn1c(=O)[nH]c2ccsc2c1=O)NC1CCCCCC1`, the viability was 110% in test [1]; 110% (inactive) in test [3]; 111% (inactive) in test [4]; 94.3% (inactive) in test [5]; 97% in [6] (setting [16]); 94.3% in test [6] (setting [17]). The viability was 106% (inactive) in test [12] and 99.2% (inactive) in test [13]. Moreover, the Her2 level in test [2] was 97% (inactive). In addition, the differential viability (reversal) in test [6] (H69AR cells + 2 uM doxorubicin) is -2.65% (inactive). Besides, the inhibition in test [7] was -7.16% (inactive); in [8] it was 2.17% (inactive); in test [14], 0.875% (inactive). In addition, the growth inhibition was -6.35% (inactive) in [9] and -17.4% (inactive) in [10]. Further, the viability increase in [11] was 1.49% (inactive). Also, the RAM network inhibition in test [15] was 0.72% (inactive).

In the case of `CCc1ccc(C2CC(c3cccc(OC)c3)n3nc(N)nc3N2)cc1` (stereo not drawn), the viability is 90% in test [1]; 90% (inactive) in [3]; 113% (inactive) in test [4]; 105% (inactive) in test [5]; 97.5% in [6] (setting [16]); 105% in test [6] (setting [17]). Further, the viability in test [12] was 93.3% (inactive); in test [13], 81.1% (inactive). Further, the Her2 level in [2] was 92% (inactive). Also, in test [6] (H69AR cells + 2 uM doxorubicin), the differential viability (reversal) was 7.42% (inactive). For the same compound, the values for the inhibition in test [7], in test [8] and in test [14] were 2.31% (inactive), 4.83% (inactive) and 1.21% (inactive), respectively. The growth inhibition in test [9] was -0.21% (inactive); in test [10] it was 12% (inactive). In addition, the viability increase in test [11] is 2.74% (inactive). The RAM network inhibition in test [15] was 4.95% (inactive).

As for `O=C(COc1ccc(=O)n(-c2ccccc2)n1)Nc1ccccc1`, the viability in [1] was 96%; in [3], 96% (inactive); in [4] it was 102% (inactive); in test [5], 98.8% (inactive); in test [6] (setting [16]), 92.4%; in test [6] (setting [17]), 98.8%. The results for the viability in test [12] and in [13] were 109% (inactive) and 98.6% (inactive), respectively. For the same compound, in test [2], the Her2 level was 95.5% (inactive). Also, in [6] (H69AR cells + 2 uM doxorubicin), the differential viability (reversal) is 6.32% (inactive). Also, the inhibition in test [7] is -4.4% (inactive); in test [8], 0.82% (inactive); in test [14], 2.81% (inactive). Also, the growth inhibition in test [9] was -1.58% (inactive); in test [10] it was 9.99% (inactive). Moreover, in [11], the viability increase is -1.83% (inactive). Moreover, the RAM network inhibition in test [15] is 1.04% (inactive).

Consider `COc1ccc(C)cc1S(=O)(=O)N1CCN(S(=O)(=O)c2cc(C)ccc2OC)CC1`, for which the viability in test [1] was 110%; in test [3], 110% (inactive); in test [4] it was 96.5% (inactive); in test [5] it was 95% (inactive); in [6] (setting [16]), 95.2%; in test [6] (setting [17]), 95%. Also, the viability in test [12] was 93.8% (inactive); in test [13], 90.9% (inactive). Moreover, the Her2 level in test [2] is 114% (inactive). In addition, the differential viability (reversal) in test [6] (H69AR cells + 2 uM doxorubicin) was -0.24% (inactive). For the same compound, the inhibition in test [7] is -5.47% (inactive); in [8], -9.03% (inactive); in test [14] it was 2.31% (inactive). Further, the figures for the growth inhibition in [9] and in test [10] were -15.6% (inactive) and -26.2% (inactive), respectively. For the same compound, the viability increase in [11] was -0.01% (inactive). In addition, in test [15], the RAM network inhibition is 3% (inactive).

As to `COc1ccccc1S(=O)(=O)Cc1ccc(C(=O)N2CCN(c3ccccn3)CC2)o1`, the viability in test [1] was 101%; in test [3], 101% (inactive); in test [4] it was 87.8% (inactive); in test [5], 88.9% (inactive); in test [6] (setting [16]), 82.1%; in test [6] (setting [17]), 88.9%. Further, the viability in test [12] is 92.8% (inactive); in test [13] it was 85.1% (inactive). Further, the Her2 level in test [2] was 84.5% (inactive). In addition, the differential viability (reversal) in test [6] (H69AR cells + 2 uM doxorubicin) was 6.81% (inactive). Besides, the inhibition in test [7] was -3.47% (inactive); in test [8], -1.97% (inactive); in test [14], 0.76% (inactive). Moreover, the results for the growth inhibition in [9] and in [10] were -6.28% (inactive) and -10.3% (inactive), respectively. Besides, the viability increase in test [11] was -1.97% (inactive). Besides, the RAM network inhibition in test [15] was 0.78% (inactive).
